High-throughput results from PubChem.
HTT cytoprotect: cytoprotection in Huntington HTT-Q103 PC12 cell model; PC12 HTT-Q103 induced, cytoprotection, ATP luminescence, 40 h; 230,000 compounds, 0.14% hits; Potency, µM (titrated, usually from 56.4 µM), for the others: cytoprotection (ATP increase), hits mostly activators; active = well fitted curve in the direction sought with a large enough effect; inconclusive = small, poorly fitted or top-dose-only effect, or another doubt; inactive = no such curve, though single readings can be large; an effect the other way counts as inactive or inconclusive; also: potency is read from the fitted curve at half-maximal effect; % of control where 0% means no effect; nearly all actives have a fitted effect of over 45% in size
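Readout: ATPlite luminescence (ATP level). Model: stable PC12, inducible Htt exon1 Q103-GFP. Inducer: tebufenozide, 100 nM final. Compounds: dose series. No G418 in medium.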
JMJD2E inh: inhibitors of human JMJD2E histone demethylase | B2RXH2 | JMJD2E catalytic domain, FDH-coupled NADH fluorescence (FDH is formaldehyde dehydrogenase) | Potency, µM (highest dose often 57.1 µM), for inactives: top-dose activity change, negative = inhibition, actives largely listed as inhibitors | 230,000 compounds, 1.6% hits | AID 2147;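 also: potency is read from the fitted curve at half-maximal effect; 0% = wells with enzyme and -100% = buffer wells without enzyme; nearly all actives have a fitted effect of over 50% in size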
ALDH1A1 block: inhibitors of human aldehyde dehydrogenase 1A1; 220,000 compounds, 7.3% hits; AID 1030; Potency, µM (series often up to 75.3 µM), for inactives: at the highest dose activity, negative = inhibition, usual class: inhibitors; P00352; Purified ALDH1A1, NADH fluorescence, propionaldehyde substrate;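 also: potency is read from the fitted curve at half-maximal effect; plate controls were no enzyme wells and a reference inhibitor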
Target sequence (P00352 whole entry, looked up): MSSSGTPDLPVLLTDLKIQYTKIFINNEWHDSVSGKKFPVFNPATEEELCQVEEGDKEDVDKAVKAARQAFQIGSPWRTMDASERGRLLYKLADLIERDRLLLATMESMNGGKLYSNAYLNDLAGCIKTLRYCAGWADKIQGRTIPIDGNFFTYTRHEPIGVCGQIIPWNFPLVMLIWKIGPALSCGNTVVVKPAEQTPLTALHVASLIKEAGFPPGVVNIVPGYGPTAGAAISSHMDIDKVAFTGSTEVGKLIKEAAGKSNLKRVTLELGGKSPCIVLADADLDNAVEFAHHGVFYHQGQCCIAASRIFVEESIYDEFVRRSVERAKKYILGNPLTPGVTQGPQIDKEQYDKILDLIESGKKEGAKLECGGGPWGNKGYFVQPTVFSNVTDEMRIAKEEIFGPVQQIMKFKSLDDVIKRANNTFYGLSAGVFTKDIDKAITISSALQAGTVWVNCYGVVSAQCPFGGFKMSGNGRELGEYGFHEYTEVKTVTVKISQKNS
HTT aggregate: reduces HttQ103-GFP aggregates in PC12 cells; 220,000 compounds, 1.1% hits; PC12 HttQ103-GFP aggregates, Acumen cytometry, 40 h; AID 1688; Potency, µM (doses to about 46.1 µM), without a hit: at the highest dose activity change, negative = inhibition, actives largely listed as inhibitors; active = well fitted curve in the direction sought with a large enough effect; inconclusive = small, poorly fitted or top-dose-only effect, or another doubt; inactive = no such curve, though single readings can be large; an effect the other way counts as inactive or inconclusive; also: potency is read from the fitted curve at half-maximal effect; % is scaled to controls: 0 for no effect and ±100 for the full control effect; nearly all actives have a fitted effect of over 60% in size
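PC12 cells with ecdysone-inducible HTT exon1 Q103-GFP, induced by 100 nM tebufenozide, given compounds in a concentration series. GFP aggregates (1–25 um, 6 SD above background) counted in lysates by laser-scanning cytometry, 488 nm excitation.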
HPGD block: blocks human HPGD enzyme activity; 150,000 compounds, 4.3% hits; purified HPGD, NADH fluorescence kinetic, PGE2 substrate; AID 894; Potency, µM, for the others: at the highest dose activity change, negative = inhibition, usual class: inhibitors; also: potency is read from the fitted curve at half-maximal effect; % is scaled to controls: 0 for no effect and ±100 for the full control effect
Target sequence (P15428 whole entry, looked up): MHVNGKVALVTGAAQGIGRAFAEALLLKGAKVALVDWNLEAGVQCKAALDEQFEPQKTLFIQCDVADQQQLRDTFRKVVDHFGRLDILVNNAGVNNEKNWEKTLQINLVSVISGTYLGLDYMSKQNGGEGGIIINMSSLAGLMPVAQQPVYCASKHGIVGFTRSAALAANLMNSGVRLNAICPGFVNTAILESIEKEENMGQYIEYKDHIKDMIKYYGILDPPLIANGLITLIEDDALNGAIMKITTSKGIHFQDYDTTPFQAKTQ
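NADH formation kinetics: reaction with 30 uM PGE2 and 1 mM NAD+ (final), 20 nM enzyme, Tris-HCl pH 8 with Tween 20, after 15 min compound preincubation at room temperature. Fluorescence change, last versus first of five reads.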
CBFb-RUNX1 inh: inhibitors of human CBF-beta and RUNX1 interaction; Potency, µM (highest dose often 59.8 µM), without a hit: at the highest dose activity, negative = inhibition, actives largely listed as inhibitors; 230,000 tested, under 10 active; AlphaScreen CBFb-His/RUNX1-biotin binding, biochemical; AID 1477; active = well fitted curve in the direction sought with a large enough effect; inconclusive = small, poorly fitted or top-dose-only effect, or another doubt; inactive = no such curve, though single readings can be large; an effect the other way counts as inactive or inconclusive; also: % of control where 0% means no effect
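Read-out: AlphaScreen. Format: His-CBF-beta with biotinylated RUNX1 (30 nM each) preincubated 20 min, compound 15 min, Ni-chelate plus streptavidin beads 90 min; room temperature throughout.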
Starred values were filed as active, the others as inactive; ? = inconclusive; / = no result shown; [ ] = dose if it differs, or a comment. Compounds with a hit are over-represented: about 9.8% of the library has one in this group of screens. Unless noted, calls follow the shape of the dose curve; as a rule, active = well fitted inhibition curve with a large enough effect (not every such curve was filed as active); inconclusive = small, poorly fitted or top-dose-only effect, or another doubt; inactive = no such curve, though single readings can be large or run the other way.

SMILES | HTT cytoprotect | JMJD2E inh | ALDH1A1 block | HTT aggregate | HPGD block | CBFb-RUNX1 inh
Cc1ccc(-c2csc(Nc3ccc(S(N)(=O)=O)cc3)n2)o1 | 7% | -26% | 2.2µM* | -9% | / | -15%
COc1cc([N+](=O)[O-])c2ncsc2c1 | / | 3% | -6% | 6% | -4% | 17%
CCOC(=O)C1=C(CS(=O)(=O)c2ccccc2)NC(=O)NC1c1ccc(OC)c(OC)c1 (configuration not stated) | -4%[10 µM] | 2% | 3% | -2%[9.22 µM] | / | 0%
CCOc1ccc(N(Cc2cc3ccc(C)cc3[nH]c2=O)C(=O)COC)cc1 | -15%[0.074 µM] | ? | 18µM* | 2% | -13% | 9%
CC(C)(C)c1ccc(S(=O)(=O)N2CC(=O)Nc3ccccc32)cc1 | 12% | -1% | ? | 14%[9.22 µM] | -14% | -7%
O=C(CN1CCN(S(=O)(=O)c2ccccc2[N+](=O)[O-])CC1)NC(=O)NCc1ccco1 | -11% | -3% | 5% | 5% | / | -11%
O=C(CCN1C(=O)COc2ccccc21)NCCCN1CCc2ccccc2C1 | -14%[10 µM] | -16% | -8% | 4% | -13% | -1%
CCn1c(SCC(=O)Nc2ccc(Cl)cc2)nc2nc3c(cc2c1=O)CCCC3 | 14%[10 µM] | 3% | ? | 3% | -10% | 1%
COc1cccc(CN2CCN(C(=O)Nc3ccc([N+](=O)[O-])cc3)CC2)c1 | -13% | -4% | ? | ? | / | -1%
CCOC(=O)C1CCN(c2c(NCc3ccc(C(=O)NC(C)CC)cc3)c(=O)c2=O)CC1 (configuration not stated) | -11% | -3% | ? | -17% | 5µM* | 9%
O=C(COc1ncnc2ccc(Br)cc12)NCc1ccco1 | 3%[10 µM] | 4% | / | -35%[9.22 µM] | / | 21%
O=C1c2ccccc2C(=O)N1CC#CCN1CCN(C(c2ccccc2)c2ccccc2)CC1 | 32% | 1% | 16µM* | 5% | -11% | -16%
Cc1ccc(S(=O)(=O)/N=C(/NC(=S)Nc2ccccc2)c2ccccc2)cc1 | -30% | -12% | ? | -1% | -26% | 1%
CC(=O)c1ccc(-n2c(SCC(=O)c3c[nH]c4ccccc34)nc3ccccc3c2=O)cc1 | ? | -1% | 17% | ? | 28µM* | -11%
CCN(CC)c1ccc(NC(=O)C2CC3CCC2C3)cc1 (configuration not stated) | -10% | -19% | 13µM* | -1%[9.22 µM] | 18µM* | -8%
COc1c(C(=O)Nc2ccc(Cc3ccncc3)cc2)ccc2ccccc12 | / | ? | ? | 13µM* | -29% | 3%
Cc1c(C(=O)N2CCC(Cc3ccccc3)CC2)cccc1[N+](=O)[O-] | 3%[10 µM] | 1% | 0% | 26%[9.22 µM] | / | 1%
CCCNS(=O)(=O)c1ccc(OCC(=O)NCCC2=CCCCC2)cc1 | -6% | -3% | 11µM* | 4% | 1% | -4%
CC(=O)N1CCN(C(=S)Nc2ccc(Oc3ccccc3)cc2)CC1 | -9% | -2% | -2% | -16% | / | 9%
CC=C(/C(=C/C)c1ccc(O)cc1)c1ccc(O)cc1 | -47%[17.1 µM] | 1%[25.5 µM] | -9%[20.9 µM] | 3%[20.6 µM] | -17% | 4%[21.7 µM]
CSc1ncccc1C(=O)Nc1ccc(S(=O)(=O)NC2=NCCCCC2)cc1 | -9% | 1% | 8.9µM* | 23% | / | -9%
CN(C)CCNC(=O)c1ccc(CS(=O)(=O)c2ccc(Br)cc2)o1 | 13% | / | / | / | / | /
Cc1c(C(=O)O)cccc1-n1c(C)cc(C=O)c1C | 24%[10 µM] | -11% | 22µM* | 4% | / | 0%
COc1ccc(Cl)cc1NC(=O)CN(C)C1CCCCC1 | -16% | -1% | 0% | -17% | -15% | 3%
CC(Sc1nc(C(C)(C)C)cc(-c2ccccc2)c1C#N)C(=O)Nc1ccccc1 (configuration not stated) | 0%[10 µM] | -6% | 25µM* | 1% | 16µM* | 22%
SMILES | HTT cytoprotect | JMJD2E inh | ALDH1A1 block | HTT aggregate | HPGD block | CBFb-RUNX1 inh
COc1ccccc1-n1c(N)cc(=O)nc1SCC(=O)Nc1cc(C)on1 | -38% | 4% | 1% | 4% | / | 4%
O=C(NCC1CCCO1)C(c1ccc(F)cc1)N(Cc1ccc2c(c1)OCO2)C(=O)c1ccc(CN2CCOCC2)o1 (configuration not stated) | / | -5% | 0% | / | / | 0%
O=C(C1=C(O)C(=O)N(CCc2ccccc2)C1c1cccs1)c1ccco1 (configuration not stated) | -67% | -9% | -3% | -4% | / | 2%
C=CCn1sc(N)c(C(=O)OCC)c1=S | -5% | 2% | 5% | -8% | -6% | 0%
COC(=O)C1=C(C)Nc2nnnn2C1c1ccc(Cl)cc1Cl (configuration not stated) | 5% | -3% | 8.9µM* | -2% | -7% | 2%
O=C(CCNS(=O)(=O)c1cccc2nonc12)NC1CCCc2ccccc21 (configuration not stated) | -6% | 1% | 14µM* | -18% | -5% | 10%
CC1CN(S(=O)(=O)c2ccc(C(=O)Nc3nnc(-c4ccco4)o3)cc2)CC(C)O1 (configuration not stated) | -76% | ? | -6% | ? | / | 1%
COc1ccc(N2C(=O)CC(Sc3ncn[nH]3)C2=O)c(OC)c1 (configuration not stated) | -58% | 2.8µM* | 14µM* | -20% | / | -2%
CCCOc1cccc(NC(=O)c2cc(C)oc2C)c1 | -6%[10 µM] | -2% | 2% | -17% | -2% | -5%
Cc1cc(C)[n+]2[nH]c(N)c(N=Nc3ccccc3)c2n1 | -15%[10 µM] | -9% | / | -16%[9.22 µM] | / | -10%
COc1ccc(C(=O)NNC(=S)NC(=O)c2ccco2)cc1 | -46% | -77% | -6% | 20µM* | -13% | -19%
CCOC(=O)Nc1ccc(OCc2nnc3c4ccccc4c(C)nn23)cc1 | -44% | -4% | 0% | 18% | / | 3%
O=C(O)CC1S/C(=N/N=C/c2ccc(-c3ccccc3[N+](=O)[O-])o2)NC1=O (configuration not stated) | -28% | -28% | 8.9µM* | 2% | 16µM* | -12%
O=P(O)(O)O[C@@H]1O[C@H](CO)[C@@H](O)[C@H](O)[C@@H]1O | -6%[10 µM] | / | 5%[13.5 µM] | / | -1% | /
COc1ccc(NC(=O)c2ccc3c(=O)n(-c4ccc(OC)cc4OC)c(=S)[nH]c3c2)cc1 | -16% | -3% | 13µM* | -31% | / | -10%
N[C@H](Cc1ccc(O)c(I)c1)C(=O)O | -17%[1.9 µM] | / | / | / | / | /
Cc1cccc(NC(=O)c2ccc(-c3ccccc3[N+](=O)[O-])o2)c1 | 5%[10 µM] | -16% | 2.2µM* | -7%[9.22 µM] | / | 4%
COc1cc2c(cc1OC)C(=S)NC(C)(C)C2 | -6% | -10% | 25µM* | -3% | -12% | 5%
COC(=O)NC(c1ccco1)C(C(C)=O)C(=O)OC (configuration not stated) | -23%[10 µM] | / | 4%[13.5 µM] | / | / | -1%[13.1 µM]
CCCC(=O)Nc1ccc(S(=O)(=O)N2CCOCC2)cc1 | 21%[1.9 µM] | 2% | 3.2µM* | 11% | -4% | 9%
CCCCNc1ncnc2c1cnn2-c1ccc(C)cc1C | -5% | -7% | ? | -19% | ? | 14%
CCOC(=O)C(C(C)=O)c1c(Br)c(O)c(O)c2c(C(=O)c3ccc(C)cc3)coc12 (configuration not stated) | -74%[0.074 µM] | 25µM* | -3% | ? | 7.9µM* | -27%
